Laboratory results published in PMC7862700, “An all-to-all approach to the identification of sequence-specific readers for epigenetic DNA modifications on cytosine”.

Assays:
Test in all cases: DAPPL (digital affinity profiling via proximity ligation, sequencing); 10 mM Tris-HCl pH 7.5, 50 mM NaCl, 1 mM DTT, 4% glycerol, room temperature, 30 min; GST-TFs on glutathione beads, 16-mer random dsDNA library, 0.1% formaldehyde crosslink after washing; high values mean tight binding
Conditions in all cases: protein: recombinant; tags: N-terminal GST; dsDNA, one strand shown
ERG = target: T1, ERG (Homo sapiens, UniProt P11308 1-479)
T1 sequence: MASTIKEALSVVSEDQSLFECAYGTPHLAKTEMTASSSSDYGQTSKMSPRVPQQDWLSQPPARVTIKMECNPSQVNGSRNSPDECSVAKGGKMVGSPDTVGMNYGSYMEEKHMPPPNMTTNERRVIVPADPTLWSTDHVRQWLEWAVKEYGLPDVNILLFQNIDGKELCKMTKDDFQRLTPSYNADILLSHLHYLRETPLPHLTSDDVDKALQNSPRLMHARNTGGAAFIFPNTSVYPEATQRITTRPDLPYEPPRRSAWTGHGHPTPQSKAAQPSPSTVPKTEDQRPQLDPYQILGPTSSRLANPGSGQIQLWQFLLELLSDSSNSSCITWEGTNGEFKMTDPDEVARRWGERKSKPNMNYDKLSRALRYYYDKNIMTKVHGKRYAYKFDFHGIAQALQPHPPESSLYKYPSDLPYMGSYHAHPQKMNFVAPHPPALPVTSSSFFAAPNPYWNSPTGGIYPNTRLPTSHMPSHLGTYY
Summary of the method: (§1)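 Human transcription factors were made in yeast as GST fusions, captured on glutathione beads and barcoded with DNA. With a tag-only sample included, the pool was incubated with 200 nmole of a random double-stranded 16-mer DNA library in Tris/NaCl/DTT/glycerol buffer at room temperature for 30 min, then crosslinked with 0.1% formaldehyde after washing, ligated by proximity, amplified and sequenced. For binding signal, each hexamer's read frequency for a factor is divided by its frequency for the tag-only sample.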

SPIB = SPIB (Homo sapiens, UniProt Q01892 1-262)
Chain of SPIB (Q01892 whole entry): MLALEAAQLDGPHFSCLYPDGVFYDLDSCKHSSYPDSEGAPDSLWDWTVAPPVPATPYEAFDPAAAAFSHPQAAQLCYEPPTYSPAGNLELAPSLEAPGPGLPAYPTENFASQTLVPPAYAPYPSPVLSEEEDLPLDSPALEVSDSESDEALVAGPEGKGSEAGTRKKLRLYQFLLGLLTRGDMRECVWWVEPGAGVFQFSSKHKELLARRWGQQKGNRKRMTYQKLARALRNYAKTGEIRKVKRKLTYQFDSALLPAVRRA
Summary of the method: as §1

ETV5 = ETV5 (Homo sapiens, UniProt P41161 1-510)
Chain of ETV5 (P41161 whole entry): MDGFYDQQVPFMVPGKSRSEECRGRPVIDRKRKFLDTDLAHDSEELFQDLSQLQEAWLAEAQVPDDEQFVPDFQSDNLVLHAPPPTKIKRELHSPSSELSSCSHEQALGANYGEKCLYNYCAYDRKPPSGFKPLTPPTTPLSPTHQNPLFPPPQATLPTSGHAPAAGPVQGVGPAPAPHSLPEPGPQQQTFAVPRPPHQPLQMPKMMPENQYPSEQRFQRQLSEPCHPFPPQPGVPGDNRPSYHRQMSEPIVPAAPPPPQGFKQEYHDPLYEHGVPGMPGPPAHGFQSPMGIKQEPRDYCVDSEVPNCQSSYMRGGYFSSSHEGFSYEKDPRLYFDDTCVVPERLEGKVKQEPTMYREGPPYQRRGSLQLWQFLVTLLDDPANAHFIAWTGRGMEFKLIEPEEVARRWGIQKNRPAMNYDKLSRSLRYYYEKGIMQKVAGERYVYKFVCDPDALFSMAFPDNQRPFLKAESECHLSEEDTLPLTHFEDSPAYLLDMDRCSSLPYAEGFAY
Summary of the method: as §1

SPIC = target: T2, SPIC (Homo sapiens, UniProt Q8N5J4 1-248)
T2 sequence: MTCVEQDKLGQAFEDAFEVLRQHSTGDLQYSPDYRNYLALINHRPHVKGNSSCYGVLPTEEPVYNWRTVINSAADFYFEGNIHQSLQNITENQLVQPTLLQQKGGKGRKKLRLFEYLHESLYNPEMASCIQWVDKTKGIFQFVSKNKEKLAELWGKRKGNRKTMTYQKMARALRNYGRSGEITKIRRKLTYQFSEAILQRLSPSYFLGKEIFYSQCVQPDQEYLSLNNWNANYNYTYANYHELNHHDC
Summary of the method: as §1

SPDEF = target: T3, SPDEF (Homo sapiens, UniProt O95238 1-335)
T3 sequence: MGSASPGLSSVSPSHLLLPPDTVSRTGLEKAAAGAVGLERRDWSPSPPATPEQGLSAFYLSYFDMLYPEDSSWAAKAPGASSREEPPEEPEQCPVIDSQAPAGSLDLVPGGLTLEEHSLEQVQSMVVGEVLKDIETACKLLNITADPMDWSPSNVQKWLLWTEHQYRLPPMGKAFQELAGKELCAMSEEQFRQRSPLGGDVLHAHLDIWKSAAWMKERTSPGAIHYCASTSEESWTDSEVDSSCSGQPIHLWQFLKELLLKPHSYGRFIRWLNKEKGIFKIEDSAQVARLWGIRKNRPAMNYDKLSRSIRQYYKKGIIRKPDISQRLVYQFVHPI
Summary of the method: as §1

ETV3 = target: T4, ETV3 (Homo sapiens, UniProt P41162-2 1-143)
T4 sequence: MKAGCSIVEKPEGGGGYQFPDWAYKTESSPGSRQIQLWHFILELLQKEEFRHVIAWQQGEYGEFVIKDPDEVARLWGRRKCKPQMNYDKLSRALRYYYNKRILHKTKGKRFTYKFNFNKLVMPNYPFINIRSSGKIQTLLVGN
Summary of the method: as §1

ELK1 = target: T5, ELK1 (Homo sapiens, UniProt P19419 1-428)
T5 sequence: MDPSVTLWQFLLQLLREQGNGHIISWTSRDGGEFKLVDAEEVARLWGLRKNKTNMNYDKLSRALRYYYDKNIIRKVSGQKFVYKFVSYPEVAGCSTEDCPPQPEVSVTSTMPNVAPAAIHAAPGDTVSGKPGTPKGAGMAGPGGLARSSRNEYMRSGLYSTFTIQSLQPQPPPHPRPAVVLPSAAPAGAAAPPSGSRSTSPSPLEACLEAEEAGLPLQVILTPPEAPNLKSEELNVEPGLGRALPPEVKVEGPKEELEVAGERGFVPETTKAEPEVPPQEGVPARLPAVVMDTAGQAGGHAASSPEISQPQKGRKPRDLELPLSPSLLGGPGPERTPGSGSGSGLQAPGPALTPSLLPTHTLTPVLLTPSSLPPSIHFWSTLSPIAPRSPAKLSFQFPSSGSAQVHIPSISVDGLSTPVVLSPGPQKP
Summary of the method: as §1

EHF = target: T6, EHF (Homo sapiens, UniProt Q9NZC4 1-300)
T6 sequence: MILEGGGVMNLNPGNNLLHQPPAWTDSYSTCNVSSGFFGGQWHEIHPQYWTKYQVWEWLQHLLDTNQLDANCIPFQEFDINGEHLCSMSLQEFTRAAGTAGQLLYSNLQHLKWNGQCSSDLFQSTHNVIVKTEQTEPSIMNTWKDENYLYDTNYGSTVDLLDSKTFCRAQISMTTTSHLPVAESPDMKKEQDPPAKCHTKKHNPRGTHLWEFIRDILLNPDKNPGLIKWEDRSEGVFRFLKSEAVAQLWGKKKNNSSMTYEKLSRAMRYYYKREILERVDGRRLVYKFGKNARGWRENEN
Summary of the method: as §1

ELK4 = target: T7, ELK4 (Homo sapiens, UniProt P28324-2 1-405)
T7 sequence: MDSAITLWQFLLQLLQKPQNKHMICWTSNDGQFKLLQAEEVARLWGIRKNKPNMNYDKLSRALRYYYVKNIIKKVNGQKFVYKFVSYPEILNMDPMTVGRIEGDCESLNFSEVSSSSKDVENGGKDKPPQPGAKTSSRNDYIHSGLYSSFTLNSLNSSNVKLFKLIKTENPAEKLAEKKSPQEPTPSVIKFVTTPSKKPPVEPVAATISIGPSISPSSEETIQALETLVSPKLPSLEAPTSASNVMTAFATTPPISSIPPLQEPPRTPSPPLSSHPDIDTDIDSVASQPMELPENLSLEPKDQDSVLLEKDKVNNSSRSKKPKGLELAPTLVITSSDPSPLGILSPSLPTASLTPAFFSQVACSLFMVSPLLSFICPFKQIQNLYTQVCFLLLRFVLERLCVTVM
Summary of the method: as §1

ETV3L = target: T8, ETV3L (Homo sapiens, UniProt Q6ZN32 1-361)
T8 sequence: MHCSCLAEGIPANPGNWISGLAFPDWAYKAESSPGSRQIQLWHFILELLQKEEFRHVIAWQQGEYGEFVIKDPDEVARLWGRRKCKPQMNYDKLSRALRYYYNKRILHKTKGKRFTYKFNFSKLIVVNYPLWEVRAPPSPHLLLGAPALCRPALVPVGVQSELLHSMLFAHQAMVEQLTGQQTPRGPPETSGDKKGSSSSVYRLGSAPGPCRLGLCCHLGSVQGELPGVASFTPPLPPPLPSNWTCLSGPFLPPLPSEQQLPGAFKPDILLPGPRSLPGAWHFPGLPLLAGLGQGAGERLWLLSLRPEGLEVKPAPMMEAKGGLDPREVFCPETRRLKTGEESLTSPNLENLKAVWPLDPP
Summary of the method: as §1

ETV1 = ETV1 (Homo sapiens, UniProt P50549 1-477)
Chain of ETV1 (P50549 whole entry): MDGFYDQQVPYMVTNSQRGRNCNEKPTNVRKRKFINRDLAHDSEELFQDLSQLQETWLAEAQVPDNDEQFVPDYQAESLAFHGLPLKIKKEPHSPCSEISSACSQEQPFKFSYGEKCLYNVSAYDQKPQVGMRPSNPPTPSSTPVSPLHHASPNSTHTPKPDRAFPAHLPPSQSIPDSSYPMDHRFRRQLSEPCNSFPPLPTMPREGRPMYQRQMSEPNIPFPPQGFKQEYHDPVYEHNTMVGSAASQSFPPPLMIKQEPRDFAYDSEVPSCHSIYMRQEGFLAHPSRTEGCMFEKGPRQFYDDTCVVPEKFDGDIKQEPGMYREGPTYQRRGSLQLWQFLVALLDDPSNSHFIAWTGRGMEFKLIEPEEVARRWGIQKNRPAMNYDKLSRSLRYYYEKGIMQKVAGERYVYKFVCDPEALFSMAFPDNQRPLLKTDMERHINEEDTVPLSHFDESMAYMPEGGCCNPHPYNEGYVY
Summary of the method: as §1

Sequence | binding signal (ERG) | binding signal (SPIB) | binding signal (ETV5) | binding signal (SPIC) | binding signal (SPDEF) | binding signal (ETV3) | binding signal (ELK1) | binding signal (EHF) | binding signal (ELK4) | binding signal (ETV3L) | binding signal (ETV1)
ATCCGT | 1.04 fold enrichment (6-mer frequency, TF over GST control) | 1.1 fold enrichment (6-mer frequency, TF over GST control) | 1.05 fold enrichment (6-mer frequency, TF over GST control) | 1 fold enrichment (6-mer frequency, TF over GST control) | 1.41 fold enrichment (6-mer frequency, TF over GST control) | 1.04 fold enrichment (6-mer frequency, TF over GST control) |  |  |  |  | 
CAGTTC |  | 1.04 fold enrichment (6-mer frequency, TF over GST control) | 1.04 fold enrichment (6-mer frequency, TF over GST control) | 1.17 fold enrichment (6-mer frequency, TF over GST control) |  | 1.13 fold enrichment (6-mer frequency, TF over GST control) | 1.05 fold enrichment (6-mer frequency, TF over GST control) | 1.02 fold enrichment (6-mer frequency, TF over GST control) | 1.07 fold enrichment (6-mer frequency, TF over GST control) | 1.05 fold enrichment (6-mer frequency, TF over GST control) | 
GTCCGG | 1.03 fold enrichment (6-mer frequency, TF over GST control) |  | 1.01 fold enrichment (6-mer frequency, TF over GST control) |  | 1.18 fold enrichment (6-mer frequency, TF over GST control) | 1.05 fold enrichment (6-mer frequency, TF over GST control) |  |  |  |  | 1 fold enrichment (6-mer frequency, TF over GST control)
